# From article PMC12136788
# The full ranking holds about 5,800 sequences; the median of “enrichment r” is about 0.68, and the highest 2% start at about 11. A selection follows.
# T1: UNK ZnF1-6 (called full-length) (human, UniProt Q9C0B0 30-357)
# T1 sequence: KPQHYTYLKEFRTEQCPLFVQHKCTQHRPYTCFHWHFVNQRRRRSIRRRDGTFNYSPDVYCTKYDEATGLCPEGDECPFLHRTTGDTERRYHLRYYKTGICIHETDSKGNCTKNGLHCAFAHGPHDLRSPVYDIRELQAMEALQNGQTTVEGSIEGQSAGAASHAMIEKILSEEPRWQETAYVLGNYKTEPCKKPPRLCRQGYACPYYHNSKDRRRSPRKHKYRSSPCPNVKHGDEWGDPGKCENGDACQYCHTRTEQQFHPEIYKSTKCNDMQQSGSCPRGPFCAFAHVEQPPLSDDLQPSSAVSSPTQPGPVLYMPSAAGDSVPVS
# B1: chr15:65058426:65058617:-|CDS|ENSG00000103710|control|control|control (ssRNA)
# RNA: GGGAGUUCUACAGUCCGACGAUCCUGAACUGGGCCCAUGCCUUCCUGGUGGUGUACAGCGUCGACAGCCGCCAGAGCUUUGAUAGCAGCAGCAGCUACCUGGAGCUGCUUGCCUUGCACGCGAAGGAGACACAGCGCAGCAUCCAACAGAGGAUUGAGCAUCA
# B2: chr8:28970260:28970371:+|CDS|ENSG00000147421|unk|total|mutant (ssRNA)
# RNA: GGGAGUUCUACAGUCCGACGAUCUCUUCCUCUACAGCUACAGCUUCCACACAGACGCAGCAUUCGGGAAUGUCCCCGUCACCCCGCAACAGUUAUGAUACUUCCCCACAGCCUUGCACUACCAAUCAAAAUGGGAGGGAGAAUCAACAGAGGAUUGAGCAUCA
# B3: chr1:13148904:13149928:-|three_prime_utr|ENSG00000280267|control|control|control (ssRNA)
# RNA: GGGAGUUCUACAGUCCGACGAUCCCUGGACCUGAGUGGCAUCAGACUGACCAAUUACAGUCUUGUGCCUCUCCAAAUUCUCCUAGAAAAAGUUGCAGCCACCCUUGAGUACCUGGAUUUAGAUGACUGUGGCAUCAUAGACUCCAACAGAGGAUUGAGCAUCA
# B4: chr14:63372511:63372612:-|3pUTR|ENSG00000154001|unk|total|mutant (ssRNA)
# RNA: GGGAGUUCUACAGUCCGACGAUCUGGGGAUGAGGGUGGGAUGGGAAAGGGAUGUAUGGAUGUUAUUGGCAUUUUUAAGUGUUCCGAGUUUUUUGGGGUUUGGGGUGGUUUUUUUUCCUUGUUUUCCUUUUUUCCUUUUAAUUGCAACAGAGGAUUGAGCAUCA
# B5: chr5:74627411:74627511:-|3pUTR|ENSG00000171617|msi1_unk|total|mutant (ssRNA)
# RNA: GGGAGUUCUACAGUCCGACGAUCUUUGUAAAACUGUUAUUUUUUUUUUUUUCACAAUGUGAAACUGAAGGUCAAUAAAUUAUCCGAGAUUUUCUCUUCAUUAUGUGUGUGGGUCUUCAUUUGAAUAAGACACAAUUUGAGGCACAACAGAGGAUUGAGCAUCA
# B6: chr10:68442948:68443070:-|CDS|ENSG00000138346|unk|total|mutant (ssRNA)
# RNA: GGGAGUUCUACAGUCCGACGAUCCCCAAUUGUGAUGCUGCCCAAAACCGAAGAAGAAACCCAGCAUCUGAAGCAAACACACUCCGAAUAUUUCAGCCUUUGGUGUCUAAUGUUAACCCUGGAGUCACAAUCGAAGGAUAAUAACAACAGAGGAUUGAGCAUCA
# B7: ENSG00000127995:stop:overlap|stop_codon|ENSG00000127995|stop_codon|NA|stop_codon (ssRNA)
# RNA: GGGAGUUCUACAGUCCGACGAUCUAGCUGCAUUUUUUUGUGGACUCCUCAUCUUAUCAUCCAUUCAAGAUAAAUCAAAACAUUAGGUUCCAAAAAUUCUAAAAAACCUAAACUCUUCAGGCUACCUUUGUGUGUCUCUAGAAGCAACAGAGGAUUGAGCAUCA
# B8: chr12:13219749:13219850:+|3pUTR|ENSG00000134531|unk|total|mutant (ssRNA)
# RNA: GGGAGUUCUACAGUCCGACGAUCACAACAGUGGAUGGGGAGGAAGAACAGACUUUUGAGCUCUUCCCAAUACCGGAAUGUGUCCGUUCUAAAAAUUUUCUUAAGUUGUUUGCUUGGAACUCAGAGUAUAUUUUUCCAUACGAACAACAGAGGAUUGAGCAUCA
# B9: chr10:128098466:128098636:-|3pUTR|ENSG00000148773|msi1|total|mutant (ssRNA)
# RNA: GGGAGUUCUACAGUCCGACGAUCUCCUUUCCUUUCUGAAAAUAAAGUUUUGUGCUUUGGAGAAUGACUCGUGAGCACAUCUUCCGGGACCAAGAGUGACUUUCUGUAAGGAGUGACUCGUGGCUUGCCUUGGUCUCUUGGGAACAACAGAGGAUUGAGCAUCA
# B10: chr7:137014887:137014989:+|CDS|ENSG00000181072|unk|total|mutant (ssRNA)
# RNA: GGGAGUUCUACAGUCCGACGAUCGCUACUUGGCUACUGAUCCGAGAACGCAAAAUGAAUAACUCAACAAACUCCUCUAACAACCGCCUGGCUCUUACAAGUCCUUAUAAGACAUUUGAAGUGGUGUUUAUUGUCCUGGUGGCUCAACAGAGGAUUGAGCAUCA
# B11: chr17:8173470:8173636:-|3pUTR|ENSG00000179029|msi1|total|mutant (ssRNA)
# RNA: GGGAGUUCUACAGUCCGACGAUCUGUUUGUCUGUAUCGUCAGGUGGGAUAAUCCUUACCUGUUCCUCCUCCGGAGGGCAGAUCCGAACAUGAUGAUUGGAGAUGCAUGAAACGUGAUUAACGUCUCUGCGUAAUCAGGACUUGCAACAGAGGAUUGAGCAUCA
# B12: ENSG00000124766:be:win_3601|3pUTR|ENSG00000124766|bound_else_gene|NA|bound_elsewhere_windowed (ssRNA)
# RNA: GGGAGUUCUACAGUCCGACGAUCUGUACUGCGUUUUUCAUUCUUGUAUUUGACUAUUUAAUCCUUUCUACUUGUCGCUAAAUAUAAUUGUUUUAGUCUUAUGGCAUGAUGAUAGCAUAUGUGUUCAGGUUUAUAGCUGUUGUGCAACAGAGGAUUGAGCAUCA
# B13: ENSG00000198589:be:win_7751|CDS|ENSG00000198589|bound_else_gene|NA|bound_elsewhere_windowed (ssRNA)
# RNA: GGGAGUUCUACAGUCCGACGAUCAAGUGCAUUCCCAGUGCUUUGUCAUCACUUCAGACAACCGCUAUAUUCUCGUCUGUGGCUUCUGGGAUAAAAGUUUCAGAGUCUAUUCUACAGACACAGGAAGAUUGAUCCAAGUGGUGUCAACAGAGGAUUGAGCAUCA
# B14: ENSG00000198589:be:win_2051|CDS|ENSG00000198589|bound_else_gene|NA|bound_elsewhere_windowed (ssRNA)
# RNA: GGGAGUUCUACAGUCCGACGAUCUACUGACUAUGCAUGAGGAUGACAAUCUAAUGGAUGUCCUACAGCUGCUUGUUGCAUUAAUGUCAGAACACCCUAACUCUAUGAUUCCUGCUUUUGACCAAAGGAAUGGGUUACGUGUUACAACAGAGGAUUGAGCAUCA
# B15: chr17:42842016:42842117:+|3pUTR|ENSG00000131467|msi1|FALSE|unique (ssRNA)
# RNA: GGGAGUUCUACAGUCCGACGAUCUUACUGUUUCUUUCCUCUGUGGGGCAUUGGAUCCUCCCACAGUUGCCCUGGUGAUGACUUAGGGCUUCCCAUCUGUGUACAUCCCACUUUGAAUCUUGAUCGUGACAAGAAAUACCUUAGCAACAGAGGAUUGAGCAUCA
# B16: chr6:132296306:132296407:-|3pUTR|ENSG00000079931|msi1|FALSE|unique (ssRNA)
# RNA: GGGAGUUCUACAGUCCGACGAUCAUGGGAAACAUAGAAAUGGUAUGUAUUAAUAACUGAUCAUAGGCUGAGGAGAAAAAAUGUAGCUGGCUGCAAACCCAGUGCUGUGAGGUGACUUAUAUGAGGUUCCAGAUCAAAGACAGGCAACAGAGGAUUGAGCAUCA
# B17: chr2:69942770:69942871:+|3pUTR|ENSG00000059728|unk|total|mutant (ssRNA)
# RNA: GGGAGUUCUACAGUCCGACGAUCUGUUUCCAGAUGUUUCUUUAUGUAAAUAUGACGCCAAUGUAAAUCCUGUGUCAAGAUCACCGAGAAUGGUGCUUUUUACUACAGUCCGCACAUGCAUUUUCCGAAACUACUACAUGUUUUCAACAGAGGAUUGAGCAUCA
# B18: ENSG00000107863:be:win_51|CDS|ENSG00000107863|bound_else_gene|NA|bound_elsewhere_windowed (ssRNA)
# RNA: GGGAGUUCUACAGUCCGACGAUCCAAGGCCUGCGAGGUCUCAAAAAAUAAAGAUGGAAAAGAACAAAGUGAAACUGUAUCACUGUCUGAAGAUGAAACAUUCUCCUGGCCAGGUCCCAAAACAGUUACGUUGAAAAGAACAUCCAACAGAGGAUUGAGCAUCA
# Target: T1, UNK ZnF1-6 (called full-length)
# Assay: nsRBNS (natural sequence RNA bind-n-seq); RBNS binding buffer (assumed for nsRBNS): 25 mM Tris pH 7.5, 150 mM KCl, 3 mM MgCl2, 0.01% Triton X-100, 500 ug/ml BSA, 20 U/ml SUPERase-In, 4 C; UNK is unkempt and MSI1 is Musashi-1; names of the RNAs are library labels; protein concentration not given here; high values mean tight binding
row,Binder,binding signal
1,B1,0.597 enrichment R
2,B2,0.625 enrichment R
3,B3,0.577 enrichment R
4,B4,1.7 enrichment R
5,B5,0.75 enrichment R
6,B6,0.471 enrichment R
7,B7,0.828 enrichment R
8,B8,0.58 enrichment R
9,B9,0.483 enrichment R
10,B10,0.461 enrichment R
11,B11,0.686 enrichment R
12,B12,0.795 enrichment R
13,B13,0.285 enrichment R
14,B14,0.35 enrichment R
15,B15,0.557 enrichment R
16,B16,0.863 enrichment R
17,B17,0.355 enrichment R
18,B18,0.505 enrichment R
